In PubChem BioAssay (NCI) one finds growth data, which are given here for nine compounds.

The panel holds about 83,000 compounds, 20% with a hit somewhere; the sample as a whole holds those more often.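 Results are percent growth after 48 hours of single-concentration exposure. 100 means growth as in untreated cells, lower positive values show inhibition; negative values down to -100 show cell death.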 Values without a mark were called inactive. Active and inactive are the calls of the source. How the source made its calls: active means growth percent below 10; inactive means the rest.

What all share (assay): NCI-60 one-dose screen, 48 h (100 = growth as untreated, 0 = no growth, -100 = all killed)
Common to all, as to settings: 10 µM unless noted

For experiment [1], the system named is RPMI-8226 leukemia.
The test system of experiment [2] is OVCAR-8 ovarian.
In experiment [3] the test system is OVCAR-5 ovarian.
For experiment [4], the system named is OVCAR-4 ovarian.
Experiment [5] relates to SK-OV-3 ovarian.
Experiment [6] has as its system IGROV1 ovarian.
The test system of experiment [7] is OVCAR-3 ovarian.
The subject of experiment [8] is HS 578T breast.
Experiment [9] has as its system NCI/ADR-RES ovarian.
Experiment [10] relates to T-47D breast.
Experiment [11] has as its system BT-549 breast.
In experiment [12] the test system is MDA-MB-435 melanoma.
For experiment [13], the system named is SW-620 colon.
In experiment [14] the test system is MCF7 breast.
For experiment [15], the system named is HCT-116 colon.
In experiment [16] the test system is HCC-2998 colon.
The test system of experiment [17] is KM12 colon.

On to `COC(=O)/C=C1\SC(=Nc2ccc(C(F)(F)F)cc2)N(CCc2c[nH]c3ccccc23)C1=O`, for which the growth was -22.5% (active) in experiment [1]; -9.92% (active) in experiment [2]; -41.4% (active) in [3]; -33.2% (active) in experiment [4]; 10.4% in experiment [5]; -66.1% (active) in [6]. Besides, the growth is -91% (active) in experiment [7]; -2.51% (active) in [8]; -12.9% (active) in [9]; -40.7% (active) in experiment [10]; -21.8% (active) in [11]; -85.1% (active) in experiment [12]. Further, the growth in [13] was -76.1% (active); in experiment [14], -7.91% (active); in experiment [15], -63.4% (active); in experiment [16], -90.6% (active); in [17] it was -62.8% (active).

For the compound `CCN1CCN(Cc2ccc(NC(=O)c3cccc(C#Cc4cccc5[nH]nc(N)c45)c3)cc2C(F)(F)F)CC1`, the growth is -36.9% (active) in experiment [1]; -69.9% (active) in [2]; -20% (active) in experiment [3]; -2.48% (active) in [4]; -13.5% (active) in [5]; -60.3% (active) in experiment [6]. Further, the growth was -62.8% (active) in experiment [7]; -19.9% (active) in experiment [8]; -35% (active) in experiment [9]; -32% (active) in experiment [10]; 3.52% (active) in experiment [11]; -91.2% (active) in [12]. Also, the growth in experiment [13] is -76% (active); in experiment [14], -77.8% (active); in [15] it was -96.5% (active); in experiment [16] it was -87.4% (active); in experiment [17], -75% (active).

For `O=c1cc(/C=N\Nc2nc(-c3ccc(Cl)cc3Cl)cs2)c2cc(Cl)ccc2o1`, the growth in [1] was 90.8%; in experiment [2] it was 99.7%; in experiment [3], 96.9%; in experiment [4], 85.3%; in [5], 81.8%; in experiment [6], 79.8%. Also, the growth in [7] was 101%; in experiment [8], 101%; in experiment [9], 98.1%; in [10], 69.7%; in experiment [11], 96.7%; in [12] it was 105%. Also, the growth was 104% in experiment [13]; 78.2% in [14]; 80% in experiment [15]; 105% in experiment [16]; 94.3% in experiment [17].

On to `CC(=O)c1cc2c(N)c(C(=O)Nc3ccccn3)sc2nc1C`, for which the growth in experiment [1] was 99.2%; in experiment [2] it was 103%; in [3], 89.4%; in experiment [4] it was 99.4%; in experiment [5] it was 48.3%; in experiment [6], 92.8%. The growth in experiment [7] is 92.2%; in [8], 74.2%; in experiment [9], 94.7%; in experiment [10], 94.5%; in experiment [11], 98.6%; in experiment [12], 5.72% (active). The growth in [13] is 96.9%; in experiment [14], 73.2%; in [15] it was 93.3%; in experiment [16], 84.6%; in experiment [17] it was 89.3%.

Consider `CN1CCN(CC#CCOC(=O)CNC(=O)[C@]23CCC(C)(C)C[C@H]2C2=CC[C@@H]4[C@@]5(C)CC[C@H](O)C(C)(C)[C@@H]5CC[C@@]4(C)[C@]2(C)CC3)CC1`, for which the growth is 76.8% in [1]; 81.3% in experiment [2]; 101% in experiment [3]; 105% in experiment [4]; 86.2% in experiment [5]; 90.4% in experiment [6]. For the same compound, the growth was 94.6% in [7]; 95.5% in experiment [8]; 87.6% in [9]; 75.5% in experiment [10]; 88.9% in experiment [11]; 101% in experiment [12]. For the same compound, the growth in experiment [13] is 86.8%; in experiment [14] it was 72%; in [15] it was 76.2%; in experiment [16], 106%; in experiment [17] it was 94.5%.

On to `Cc1c(C(=O)Nc2nc3ccccc3[nH]2)cnn1-c1ccccn1`, for which the growth in experiment [1] is 95.6%; in experiment [2] it was 98.3%; in experiment [3] it was 108%; in [4], 105%; in [5], 104%; in experiment [6], 114%. Further, the growth in experiment [7] is 112%; in experiment [8], 112%; in experiment [9], 106%; in experiment [10] it was 101%; in experiment [11], 111%; in [12], 108%. Further, the growth in [13] is 107%; in experiment [14], 95.6%; in [15], 97.3%; in [16], 97.3%; in [17] it was 103%.

With `Cc1c(Cl)cccc1NC(=O)c1sc2nc3c(cc2c1N)CN(Cc1ccccc1)CC3`, the growth in experiment [1] is 54.8%; in [2], 64.2%; in experiment [3], 75.1%; in [4] it was 62.4%; in experiment [5], 44.2%; in experiment [6] it was 52.2%. Besides, the growth was 0.716% (active) in experiment [7]; 28.6% in [8]; 41.4% in experiment [9]; 56.8% in [10]; 61.9% in [11]; -4.11% (active) in [12]. The growth was 16.8% in experiment [13]; 16.1% in [14]; 39.3% in experiment [15]; 82.9% in [16]; 30.8% in [17].

For `Cn1c2ccccc2c2c(OC(=O)c3ccccc3)c3c(nc21)-c1ccccc1C3`, the growth in experiment [1] is 96.2%; in experiment [2], 92.7%; in experiment [3], 112%; in [4] it was 95.7%; in experiment [5], 92%; in experiment [6], 82.5%. For the same compound, the growth in experiment [7] is 99.1%; in experiment [8], 107%; in experiment [9], 99%; in experiment [10] it was 63.7%; in experiment [11], 94%; in experiment [12], 104%. The growth in experiment [13] was 105%; in experiment [14] it was 72.7%; in experiment [15], 95.9%; in experiment [16] it was 106%; in experiment [17], 96.7%.

Take `COCCOCCOCc1n(Cc2ccc3ccccc3c2)c2ccccc2[n+]1Cc1ccc2ccccc2c1`: the growth in experiment [1] is -6.22% (active); in experiment [2] it was 9.98% (active); in experiment [3], 21.4%; in experiment [4], 17%; in [5], 2.88% (active); in experiment [6], -7.12% (active). Moreover, the growth in experiment [7] is 7.16% (active); in [8] it was 39.9%; in [9], 105%; in experiment [10], -3.39% (active); in [11], 1.44% (active); in experiment [12] it was 7.86% (active). Further, the growth in experiment [13] is 18.9%; in experiment [14], 7.6% (active); in experiment [15], 20.1%; in experiment [16] it was 17.8%; in [17], -25.9% (active).
